# Shown are actives, neighbours in structure and some others; about 3.5% of the full set was active somewhere.
# FBW7 activator: FBW7 E3 ligase activators, primary screen, biochemical, AlphaScreen, human. normalized activity (activation), % at 26.1 µM. hit rate 0.13% among 650,000. AlphaScreen FBW7–phospho-cyclin E peptide binding, activator screen. F-box/WD repeat-containing protein 7 (Homo sapiens), Q969H0; in the data active = normalized activity above about 1.9%;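 also: purified mutant Fbw7 with reduced substrate affinity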
# MITF primary: MITF inhibitors, primary screen, biochemical, AlphaScreen, human | AID 1259374, 2018 | inhibition, % at 2.6 µM | hit rate 0.91% among 650,000 | AlphaScreen MITF homodimerization, bead proximity signal; in the data active = inhibition above about 50%;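 also: 0% = vehicle wells with protein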
# Target sequence (O75030 whole entry, looked up): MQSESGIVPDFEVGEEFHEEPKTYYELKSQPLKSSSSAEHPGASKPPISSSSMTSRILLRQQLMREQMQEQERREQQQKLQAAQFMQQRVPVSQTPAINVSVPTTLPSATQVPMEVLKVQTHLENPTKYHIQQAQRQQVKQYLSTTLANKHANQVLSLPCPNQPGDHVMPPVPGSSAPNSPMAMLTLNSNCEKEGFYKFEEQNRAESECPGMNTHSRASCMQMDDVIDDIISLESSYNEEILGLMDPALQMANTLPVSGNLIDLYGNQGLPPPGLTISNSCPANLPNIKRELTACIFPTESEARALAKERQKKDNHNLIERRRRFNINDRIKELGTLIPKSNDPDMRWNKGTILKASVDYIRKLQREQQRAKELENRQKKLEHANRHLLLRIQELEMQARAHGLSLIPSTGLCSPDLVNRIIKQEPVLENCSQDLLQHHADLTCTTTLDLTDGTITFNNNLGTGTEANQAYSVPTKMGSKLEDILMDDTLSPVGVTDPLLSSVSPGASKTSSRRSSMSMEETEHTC
# TEAD-YAP block: TEAD-YAP interaction inhibition, primary screen, TEAD-YAP interaction inhibitor project, luminescence, HEK-TIYL cells | TEAD-Gal4/YAP UAS-luciferase luminescence | inhibition, % at 9.12 µM | hit rate 1.4% among 640,000 | AID 1259422, 2018; in the data active = inhibition above about 32%;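 also: 0% = median of test compound wells and 100% = reference inhibitor wells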
# GPR151 activ: activators of human GPR151, primary screen, cell-based, PathHunter beta-arrestin, luminescence; PathHunter beta-arrestin GPR151 cells; activation, % at 11.2 µM; hit rate 1% among 650,000; AID 1508602, 2020; in the data active = activation above about 4.9%;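 also: 0% = median of compound wells and 100% = cells with positive control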
# * hit, by the source's call; ! = not confirmed by another sample.
SMILES,FBW7 activator,MITF primary,TEAD-YAP block,GPR151 activ
CC(=O)N(/N=C1\Sc2ccccc2C1=O)c1ccc(Br)cc1,0,27,-12,0
CN1CCN(CCCNc2ccnc3cc4ccccc4cc23)CC1,0,8,75*,-1
C=CCN1C(=O)C2C3C=CC(C2C1=O)C1C(=O)N(CC=C)C(=O)C31 (stereo not given),0,-7,1,0
c1ccc(CSc2nc(SCc3nc4ccccc4[nH]3)c3ccccc3n2)cc1,0,9,5,0
CCOc1ccc2cc(-c3ccccn3)c(=N)oc2c1,0,-15,59*,-9
COc1ccc(S(=O)(=O)Oc2ccc(C=O)cc2OC)cc1,0,7,47*,-1
Cc1ccc(-c2nc3cc(N)ccc3o2)cc1,0,-3,54*,-8
O=C1C(Nc2ccc(O)cc2)=C/C(=N/S(=O)(=O)c2cccs2)c2ccccc21,-1,29,97*,-2
Nc1ccc2nc(-c3ccc(O)cc3)sc2c1,0,11,76*,-10
CSc1cccc2sc(N(Cc3cccnc3)C(=O)/C=C/c3ccccc3)nc12,0,2,7,-3
O=C1c2ccccc2-c2onc3c(N4CCCCC4)cc(N4CCOCC4)c1c23,-1,62*,8,0
CCc1ccc(C(=O)COC(=O)CCC(=O)Nc2ccc([N+](=O)[O-])cc2)cc1,0,13,3,-1
O=C1/C(=C/c2ccc(-c3cc([N+](=O)[O-])ccc3Cl)o2)Sc2ccccc21,0,-3,-6,0
Nc1ccc2oc(-c3ccc(O)cc3)nc2c1,0,6,89*,-6
N#C/C(=C\C=C\c1ccc([N+](=O)[O-])o1)c1nc2ccccc2[nH]1,0,43,59*,-1
CCCn1nnnc1SCC(=O)NNC(=O)c1ccco1,0,-7,1,0
Cc1ccc(C(C)CCN2CCC3(CCC(CNC(=O)c4ccccc4)O3)CC2)o1 (stereo not given),0,15,2,1
COc1cc(C(=O)Oc2ccccc2N)cc(OC)c1OC,0,5,3,4
CCOc1ccc2nc(N3CCCC3)sc2c1,0,3,43*,-2
COc1ccc(-c2cnn3c(N4CCC[C@H]4CO)ccnc23)cc1OC,0,-13,-23,0
NS(=O)(=O)c1ccc(CCNC(=O)c2ccc(C#CC3(O)CCCCC3)cc2)cc1,0,16,45*,-1
CC(=O)Nc1ccc(NC(=O)CN(c2ccc(C(C)C)cc2)S(C)(=O)=O)cc1,0,-14,-47,-1
Cc1c(Br)c(O)c(Br)c2sc(=O)oc12,-1,79*,4,0
COCC(C)NCc1cc(Br)c(OC)cc1OC (stereo not given),0,10,3,0
O=[N+]([O-])c1ccc(C(Nc2ccccn2)c2ccc3cccnc3c2O)cc1 (stereo not given),-1,15,72*,0
SMILES,FBW7 activator,MITF primary,TEAD-YAP block,GPR151 activ
Cc1nccn1-c1cc(N2CCN(S(=O)(=O)Cc3ccccc3)CC2)ncn1,0,-3,-11,-1
Cc1cc(S(=O)(=O)N2CCC(C(N)=O)CC2)ccc1-n1cnnn1,0,-1,7,0
Cc1ccc2[nH]c(C)c(Br)c(=O)c2c1,0,-13,7,-1
CC(C)(C)c1ccc(-c2nc3ccccc3c(=O)o2)cc1,0,-10,53*,-5
COc1ccc(C(=O)Nc2cnc(NC(=O)c3cccs3)cc2C)cc1,0,-7,37*,-2
COc1ccc(C(=O)Nn2c(SCC(=O)NCc3ccccc3)nc3ccccc3c2=O)cc1,0,-4,74*,0
Cc1ccc(/C=C/C(=O)c2ccc(N3CCOCC3)cc2)s1,0,-1,49*,0
CC(C)n1cnc2c(NCCc3ccc(O)cc3)nc(-c3ccccc3)nc21,0,2,15,-1
CC(=O)Nc1cnc(NC(=O)c2ccc(Cl)cc2)cc1C,0,-2,52*,0
COc1ccc(CNC(=O)c2ccc(OC(C)C)cc2)cc1,0,5,-37,-1
CCCCc1ccc(N2C(=NC(C)=O)SC3CS(=O)(=O)CC32)cc1 (stereo not given),1,9,0,1
Cc1ccc2nc(-c3ccccc3)cn2c1,1,-3,98*,-10
N#Cc1cc2c(cc1NC(=O)c1cc([N+](=O)[O-])ccc1N1CCOCC1)OCO2,0,15,36*,-2
CC1CC(C)(C)Nc2ccc(OC(=O)c3ccccc3)cc21 (stereo not given),0,-5,44*,0
COCCNC(=O)c1cnn(-c2ccccc2)c1-n1cccc1,0,13,2,-1
N#C/C(=C/c1ccccc1O)C(=O)Nc1ccc(O)cc1,0,3,71*,-7
CCN(CC)S(=O)(=O)c1ccc(-c2csc(=Nc3ccc(F)cc3)n2CCO)cc1,0,22,46*,1
COc1ccc(/C=C(\NC(=O)c2ccccc2)C(=O)N2CC3CC(C2)c2cccc(=O)n2C3)cc1OC (stereo not given),0,2,0,2
CCc1ccc(-c2ccc(C(=O)Oc3ccc(S(=O)(=O)c4ccc(OC(=O)c5ccc(-c6ccc(CC)cn6)cc5)cc4)cc3)cc2)nc1,0,-21,3,-1
O=C1Cc2ccccc2N1C1CCN(CC(O)COc2ccccc2)CC1 (stereo not given),0,1,36*,1
O=C(c1ccncc1)N1CCC(Oc2ccc(Cl)cc2)CC1,0,13,10,1
COc1cc(Nc2ccnc(NCc3ccc4c(c3)OCO4)n2)cc(OC)c1OC,0,2,35*,1
Nc1nnc(SCC(=O)c2cccs2)s1,0,3,-16,-1
Cc1ccc(-c2csc(NC(=O)c3ccc(S(=O)(=O)N(C)C)cc3)n2)c(C)c1,0,3,35*,3
O=C(c1ccc(-c2nc3ccccc3s2)s1)N1CCCC1,0,1,89*,-3
SMILES,FBW7 activator,MITF primary,TEAD-YAP block,GPR151 activ
O=C(N/N=C/c1cc2c([nH]1)CCCC2)c1n[nH]c2c1CCC2,0,21,33*,-1
CC(C)N(CCNC(=O)c1cnc(Nc2cnccn2)s1)C(C)C,0,0,-2,-3
Cc1cccc(NS(=O)(=O)c2ccc(NC(=O)c3ccc([N+](=O)[O-])cc3)cc2)c1,0,-7,35*,3
Oc1ccccc1NC(c1cccnc1)c1ccc2cccnc2c1O (stereo not given),0,98*,7,-1
Cc1ccc(NC(=O)c2sc3ncn(CC(=O)N4CCCC(C)C4)c(=O)c3c2C)cc1F (stereo not given),0,-9,-10,-2
C=CCN1C=C/C(=C\C=C(C#N)C#N)c2ccccc21,-2,68*,13,-2
